Results filed as inconclusive are left out. Calls of active or inactive are those of the source. Calls come from the whole dose curve; as a rule, active = well fitted cell-killing curve with a large enough effect; inconclusive = small, poorly fitted or top-dose-only effect; inactive = flat fitted curve, though single readings scatter.
Assay: Quantitative highthroughput screen to assess conditional lethalithy of P12 Ichikawa cells grown in RPMI1640 with untreated serum (RPMI+s) (AID 1963881); note: nearly all actives have a fitted effect of over 35% in size
Conditions: ATP luminescence, 48 h; Potency: viability; series mostly up to 45.8 µM; viability: at the top concentration
Text: Assay Provider: Jason Cantor Ph.D.
Department of Biochemistry
University of Wisconsin-Madison, Madison, WI, USA
Chemical screening studies have identified drug sensitivities across hundreds of cancer cell lines but most putative therapeutics fail to translate. Discovery and development of drug candidates in models that more accurately reflect nutrient levels in human blood is a major challenge. Here we performed high-throughput screens in conventional versus Human Plasma-Like Medium (HPLM) to identify compounds that were "missed" when screening using the artificial culture condition. Sets of conditional anticancer compounds spanned phases of clinical development and included non-oncology drugs were assessed. […] We also traced conditional phenotypes for several chemotherapeutics to availability of HPLM-specific metabolites and confirmed others for compounds whose reported targets are encoded by nonessential genes. Our findings establish generalizable strategies for exploiting conditional lethality in HPLM to reveal therapeutic candidates and mechanisms of action in cancer cells.
Described herein are the results of each viability screens against three cell lines: NOMO1 (an acute myeloid leukemia cell line); P12-Ichikawa (a T-cell acute lymphoblastic leukemia); and SEM (a B-cell ALL). Each assay was screened using 3 different cell culture media: homemade human plasma-Like medium with 10% dialyzed fetal bovine serum (HPLM+ds); RPMI1640 with 10% untreated FBS and 5mM glucose (RPMI+s); and RPMI1640 with 10% dialyzed fetal bovine serum and 5 mM glucose (RPMI+ds).
PROTOCOL TABLE (as described by Inglese J, Shamu CE and Guy RK. 2007)
SEQUENCE No. (e.g., 1, 2, 3, etc.); […] (e.g., Cells, Incubation, Reagent, etc.); VALUE and DESCRIPTION.
1; Cells; 5 uL; white, solid bottom 1536-well Greiner assay plate.
2; Compounds; 23 nL; Kalypsis pin tool (Wako USA) equipped with a 1536-well pin head to transfer to the assay plates.
3; Incubation; 48 hours; 37C incubation.
4; Reagent; 3 uL; CellTiter Glo (Promega).
5; Incubation; 5 min, room temperature
6; Detection; Luminescence, Viewlux PerkinElmer.
NOTES (numbers refer to Sequence numbers above)
1. Briefly, 5 ul of cell reagent was dispensed using a Multidrop Combi Dispenser. The NOMO1 and SEM cells were plated at 500 cells/well and the P12-Ichikawa line at 1000 cells/well.
2. After seeding the cells, 23 nL of MIPE 4.1 library compounds (in DMSO) were added to each plate using a Kalypsys 1536 Pintool dispenser. Bortezomib at final concentration of […] and DMSO were added to each plate as positive and negative controls respectively. For each screen, MIPE 4.1 compounds were added over an eleven-point concentration range […] in 3-fold dilutions.
3. Each plate was covered with a stainless steel gasketed lid to prevent evaporation and incubated for 48 hour at 37C, 95% relative humidity, and 5% CO2.
4-5. Three microliter CellTilter-GloTM luminescent substrate mix (Promega) reagent was added to the assay plate and incubated at room temperature for 5 min.
6. The luminescence signal was measured using a ViewLux (PerkinElmer) multiplate reader with a 2 second exposure time per plate. Data for each compound were normalized as percent viability such that measurements for DMSO and the empty well controls in each plate were defined as 100% and 0%, respectively.
Potency is the fitted concentration of half-maximal effect.

Row | SMILES | Potency | viability
1 | COc1cc(C(=O)NC2CCN(C)CC2)ccc1Nc1ncc2c(n1)N(C1CCCC1)CCC(=O)N2C(C)C | 11.8 µM (active) | –
2 | CCC(C=C[C@@H]1OC(=O)C=C[C@H]1C)=C[C@H](C)CC=CC(C)=C[C@@H](C)C(=O)[C@@H](C)[C@H](O)[C@@H](C)CC(C)=CC(=O)O | 0.0877 µM (active) | –
3 | Cc1onc(-c2ccccc2)c1C(=O)N[C@@H]1C(=O)N2[C@@H](C(=O)O)C(C)(C)S[C@@H]12 | 1.32 µM (active) | –
4 | O=C(Nc1nc2ccccc2n1CCN1CCOCC1)c1cccc([N+](=O)[O-])c1 | – | 86.9% (inactive)
5 | Cc1cc(Nc2ncc3c(n2)N(C)C(=O)N(c2cc(NC(=O)c4cccc(C(F)(F)F)c4)ccc2C)C3)n(C)n1 | 5.9 µM (active) | –
6 | CN1C(=O)C[C@H](C(=O)N[C@@H](Cc2cnc[nH]2)C(=O)N2CCC[C@@H]2C(N)=O)NC1=O | – | 94.3% (inactive)
7 | CCCCCCCCCCCC(CC1OC(=O)C1CCCCCC)OC(=O)C(CC(C)C)NC=O (stereo not given) | 20.9 µM (active) | –
8 | Nc1nccc(-c2ccc3noc(-c4ccc(Cl)cc4)c3c2)n1 | – | 104% (inactive)
9 | NC(CO)(CO)CCc1ccc(Sc2cccc(OCc3ccccc3)c2)cc1Cl | 10.5 µM (active) | –
10 | CCc1cnn2c(NCc3ccc[n+]([O-])c3)cc(N3CCCC[C@@H]3CCO)nc12 | 0.118 µM (active) | –
11 | O=S(=O)(O)CCSSCCS(=O)(=O)O | – | 100% (inactive)
12 | CC(C)=CC[C@@H](O)C1=CC(=O)c2c(O)ccc(O)c2C1=O | 10.5 µM (active) | –
13 | Cc1cnc(Nc2cccc(CN3CCOCC3)c2)nc1Nc1cccc(S(=O)(=O)NC(C)(C)C)c1 | – | 85% (inactive)
14 | Cc1[nH]c(C=C2C(=O)Nc3ccc(S(=O)(=O)Cc4c(Cl)cccc4Cl)cc32)c(C)c1C(=O)N1CCC[C@H]1CN1CCCC1 | – | 91.4% (inactive)
15 | Fc1ccc(Cl)cc1-c1nc(Nc2ccncc2)c2nccnc2n1 | – | 87.2% (inactive)
16 | C[C@H]1COc2c(N3CCN(C)CC3)c(F)cc3c(=O)c(C(=O)O)cn1c23 | 4.18 µM (active) | –
17 | CC(=O)Nc1sc2c(c1-c1nc3ccccc3s1)CNC2 | 16.6 µM (active) | –
18 | CCOC(=O)N1CCN([N+]([O-])=NOc2cc(ON=[N+]([O-])N3CCN(C(=O)OCC)CC3)c([N+](=O)[O-])cc2[N+](=O)[O-])CC1 | – | 98.6% (inactive)
19 | CCNC(=O)[C@H]1O[C@@H](n2cnc3c(N)nc(NCCc4ccc(CCC(=O)O)cc4)nc32)[C@H](O)[C@H]1O | – | 101% (inactive)
20 | Nc1c2c(nc3ccccc13)CCCC2 | – | 86.9% (inactive)

Row | SMILES | Potency | viability
21 | CC1(C)CCC[C@@]2(C)[C@@H]1CC[C@@]1(C)OC(=O)C[C@H]21 | – | 90.7% (inactive)
22 | COc1cc(OC2CCN(C)CC2)ccc1Nc1ncc2c(n1)n(C1CCCC1)c(=O)n2C | 23.5 µM (active) | –
23 | CN(C)c1nc(Cc2ccc(NC(=O)c3ccc(C(F)(F)F)cc3)cc2)nc(N(C)C)c1CC(=O)O | – | 105% (inactive)
24 | COc1cc(C)c(Sc2cnc(NC(=O)c3ccc(CNC(C)C(C)C)cc3)s2)cc1C(=O)N1CCN(C(C)=O)CC1 (stereo not given) | – | 91.6% (inactive)
25 | Cc1cn(CCN2CCN(c3ccccc3-c3cc(C#N)cc(C(=O)NCCCN4CCCC4)c3)CC2)c2ccccc12 | 8.31 µM (active) | –
26 | NS(=O)(=O)c1cc(C(=O)O)c(NCc2ccco2)cc1Cl | – | 93.1% (inactive)
27 | C[C@H](CCC(=O)O)[C@H]1CCC2C3C[C@H](O)[C@@H]4C[C@H](O)CC[C@]4(C)C3CC[C@@]21C (stereo not given in full) | – | 101% (inactive)
28 | O=C(Nc1cc(C(F)(F)F)cc(C(F)(F)F)c1)c1cc(Cl)ccc1O | 2.96 µM (active) | –
29 | CCN1CCCC1CNC(=O)c1cc(S(=O)(=O)CC)c(N)cc1OC (stereo not given) | – | 81.7% (inactive)
30 | CCCNC(=O)[C@H]1O[C@H]1C(=O)N[C@H](C(=O)N1CCC[C@@H]1C(=O)OC)C(C)CC (stereo not given in full) | 16.6 µM (active) | –
31 | C1Cc2[nH]nc(-c3nn[nH]n3)c2C1 | – | 102% (inactive)
32 | CC(C(=O)O)c1cccc(C(=O)c2ccccc2)c1 (stereo not given) | – | 99.6% (inactive)
33 | COc1cc2c(Nc3ccc(Br)cc3F)ncnc2cc1OCC1CCN(C)CC1 | – | 102% (inactive)
34 | COc1cc([C@H]2Oc3cc([C@H]4Oc5cc(O)cc(O)c5C(=O)[C@H]4O)ccc3O[C@H]2CO)ccc1O | – | 91.6% (inactive)
35 | CNS(=O)(=O)Cc1ccc2[nH]cc(CCN(C)C)c2c1 | – | 105% (inactive)
36 | C[C@@H](Cc1cc2c(c(C(N)=O)c1)N(CCCO)CC2)NCCOc1ccccc1OCC(F)(F)F | – | 90.3% (inactive)
37 | CCN(CCO)CCCC(C)Nc1ccnc2cc(Cl)ccc12 (stereo not given) | 10.5 µM (active) | –
38 | N[C@@H](Cc1cc(I)c(Oc2cc(I)c(O)c(I)c2)c(I)c1)C(=O)O | – | 99.6% (inactive)
39 | CCCCCCCCCCCC1=C(O)C(=O)C=C(O)C1=O | 2.09 µM (active) | –
40 | NC(=O)c1ccc(-c2nc(-c3ccc4c(c3)OCCO4)c(-c3ccccn3)[nH]2)cc1 | – | 103% (inactive)

From PubChem BioAssay (NCATS)
